# Screening data deposited in PubChem BioAssay by Sanford-Burnham Center for Chemical Genomics.
# Hits are enriched below; roughly 1.4% of the tested compounds scored in any of these assays.
# NPR2 activator: GC-B (human) receptor activation | HEK293-GC-B cells, CNP EC30, cGMP TR-FRET; 0% at EC30 CNP, 100% saturating CNP | activation, % at 10 µM | 0.11% of 370,000 active;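 active = activation at 10 µM reaching about 35% in either raw or pattern-adjusted values, limit read from the data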
# A3A deaminase: human APOBEC3A DNA deaminase inhibition; AID 493011; 0.41% of 330,000 active; P31941; recombinant A3A, FAM/TAMRA ssDNA deamination fluorescence; inhibition, % at 20 µM;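 active = at least 40% inhibition at 20 µM here, with at most 30% in a related deaminase screen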;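 note: plate controls were A3A with DMSO for no effect and wells lacking A3A enzyme for full effect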
# APOBEC3G inh: inhibitors of human APOBEC3G DNA deaminase. Q9HC16. recombinant A3G, ssDNA deamination FAM/TAMRA fluorescence. inhibition, % at 20 µM. 0.28% of 330,000 active;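 active = inhibition of at least 40% at 20 µM, with no more than 30% in the related APOBEC3A deaminase screen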;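 note: plate controls were DMSO wells with A3G for no effect and wells lacking A3G enzyme for full effect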
# NPR1 activator: GC-A (human) enzyme activation | P16066 | HEK293 GC-A cells, cGMP TR-FRET, EC30 ANP; 0% at EC30 ANP, 100% saturating ANP | activation, % at 10 µM | 0.14% of 370,000 active; in the data active = activation above about 40%
# FAS-TE inh: FAS thioesterase (human) inhibition; 0.67% of 360,000 active; inhibition, % at 15 µM; P49327; recombinant FAS-TE, OMFH fluorogenic substrate, fluorescence endpoint;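 active = compounds whose normalised, plate-corrected inhibition of enzyme fluorescence in the single-dose primary screen is 50% or more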;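 note: 0% = DMSO with enzyme and 100% = substrate without enzyme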
# FAS-TE inh conf: confirmation of human fatty acid synthase thioesterase inhibitors; shares compounds with FAS-TE inh; recombinant FAS-TE, OMFH fluorogenic substrate, fluorescence; inhibition, % at 15 µM; 45% of 2,300 active; AID 624325;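 active = compounds inhibiting the enzyme by at least 50% at 15 µM in any one of the replicates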;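 note: 0% = enzyme with DMSO only and 100% = wells lacking enzyme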
# * marks the source's active call; other numbers are inactive results; . = no result shown.
SMILES,NPR2 activator,A3A deaminase,APOBEC3G inh,NPR1 activator,FAS-TE inh,FAS-TE inh conf
COc1ccc(C(=O)COC(=O)C(CCSC)NC(=O)COc2ccccc2)cc1 (stereo not drawn),-8.1,-5.1,-6.8,-0.3,63.8*,14.5
CCN(Cc1ccccc1)c1ccc(N=Nc2nn(C)c(C)c2[N+](=O)[O-])cc1,-0.4,3.3,-0.8,-5.4,52.4*,36.3*
C[C@@]12C(=O)N(Cc3ccc(-c4ccccc4)cc3)CC(=O)N1[C@H](/C=C/c1ccccc1)[C@@H]1C(=O)N(c3ccccc3)C(=O)[C@@H]12,-4.0,-0.6,10.9,2.0,50.3*,13.4
O=C(Nc1cccc(C(=O)O)c1)/C(=C\c1cccc([N+](=O)[O-])c1)NC(=O)c1ccc(Br)cc1,9.9,.,.,2.2,69.2*,75.4*
CC(=O)c1ccc(N(C(=O)c2ccco2)C(C(=O)NC2CCCC2)c2ccc(N3CCOCC3)cc2)cc1 (stereo not drawn),-0.1,-0.7,-4.7,3.9,55.1*,52.3*
CC[C@H](C)[C@H]1O[C@]2(CC[C@@H]1C)C[C@@H]1C[C@@H](CC=C(C)[C@@H](O[C@H]3C[C@H](OC)[C@@H](O[C@H]4C[C@H](OC)[C@@H](O)[C@H](C)O4)[C@H](C)O3)[C@@H](C)C=CC=C3CO[C@@H]4[C@H](O)C(C)=C[C@@H](C(=O)O1)[C@]34O)O2,.,-0.4,-5.4,.,53.7*,14.7
N#Cc1c(C(F)(F)F)cc(-c2cccs2)nc1SC(C(=O)O)c1ccccc1 (stereo not drawn),-9.6,0.0,-9.7,-4.9,75.1*,81.6*
O=C1ON=C(c2ccccc2)/C1=C/c1ccccc1,6.4,-7.1,-1.4,0.7,-2.6,.
CCOC(=O)[C@@H]1[C@H]2COc3ccccc3[C@H]2N2C(=O)N(c3ccc(Br)cc3)C(=O)[C@]12C,1.7,-0.3,-3.8,-2.2,16.2,.
O=C(NC12CC3CC(CC(C3)C1)C2)c1ccc([N+](=O)[O-])cc1,1.4,-6.9,-3.8,1.0,7.9,.
Cc1ccccc1NC(=O)N(C)[C@H]1C[C@H]2c3[nH]c4c(-c5ccccc5)cccc4c3CCN2C[C@H]1[C@H](C)O,-5.1,.,.,-1.9,.,.
COc1ccc(-c2cc3nc4c(c(N5CCC6(CC5)OCCO6)n3n2)CCC4)cc1,-5.1,1.1,2.0,0.3,50.8*,43.2
O=C(CCc1ccccc1)OCCOC(=O)CCc1ccccc1,-0.8,-1.3,-6.6,-1.1,9.8,.
COC(=O)C/C=C/[C@@H](C)[C@H](NC(=O)OCC(Cl)(Cl)Cl)c1ccc(-c2ccccc2)cc1,-10.8,.,.,0.8,.,.
Cc1ccc(S(=O)(=O)c2nnn3c2nc(NCCCN2CCCC2=O)c2ccccc23)cc1C,16.2,-2.0,-2.1,24.5,70.9*,69.1*
COC(=O)[C@]12C[C@H](CC(=O)NCCC(C)C)C(=O)N(CCc3ccc(OC)c(OC)c3)C1=C[C@H](C(C)C)O[C@@H]2C1CC1,6.0,.,.,5.7,.,.
COc1ccc(CC(=O)N(C)Cc2ccc(C(C)(C)C)cc2)cc1S(=O)(=O)N1CCOCC1,-6.7,-0.2,-3.8,-8.9,80.3*,82.1*
COc1ccc2cc3cc(C(=O)N(C)C4CCCCC4)oc3nc2c1,.,-1.8,-6.7,.,27.0,.
Cn1c(=O)c2cc3c(nc2n(C)c1=O)CC(c1ccccc1)CC3=O (stereo not drawn),-7.2,-2.7,-7.0,7.3,59.6*,50.7*
COC(=O)C1=C(C)N(CC2CC2)C(=NCc2cccc(C(F)(F)F)c2)N[C@H]1c1ccccc1,.,37.8,19.4,.,-31.1,.
Cc1ccc([N+](=O)[O-])cc1NC(=O)C(Sc1ccccc1)c1ccccc1 (stereo not drawn),3.7,0.7,-5.3,-5.5,81.5*,85.2*
C=CCN(C)C(C#Cc1ccccc1)c1ccccc1C(F)(F)F (stereo not drawn),-12.5,.,.,-4.9,.,.
CCCCn1c(N)c(N(CC)C(=O)c2ccc(C)cc2)c(=O)[nH]c1=O,5.8,-1.7,0.6,0.8,-8.5,.
COC(=O)C1CN(Cc2ccccc2)CCS(=O)(=O)N1Cc1cn(Cc2cccc(Cl)c2)nn1 (stereo not drawn),-5.8,.,.,-9.8,.,.
CCOC(=O)[C@]12CCCCC/C=C\1N(CCc1ccc(Cl)cc1)C(=O)[C@H]2CC(=O)NCc1cccc2ccccc12,-0.4,.,.,-5.0,.,.
